Results as given in PubChem BioAssay (NCATS).
Where “and” joins values, the source holds several entries; their conditions need not be identical. Equal values may be shown once. Results filed as inconclusive are left out. Where a structure was tested more than once in an assay, its records may differ in their call. Calls of active or inactive are those of the source. Calls follow the shape of the dose curve; as a rule, active = well fitted curve in the direction sought with a large enough effect; inconclusive = small, poorly fitted or top-dose-only effect, or another doubt; inactive = no such curve, though single readings can be large; an effect the other way counts as inactive or inconclusive.

What was measured:
CRL-7250 = normal cell line; assay: Cytotoxic Profiling of Annotated Libraries Using Quantitative High-Throughput Screening (AID 1296008); conditions: Five cell lines viability, CellTiter-Glo ATP luminescence, 48-72 h; max response: stronger effect = lower value; also: nearly all actives have a fitted effect of over 60% in size
How it was run: (§1)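 Cytotoxicity was measured as CellTiter-Glo ATP luminescence, read after 10 min at room temperature. Compound treatment of the cells lasted 48 or 72 hr at 37 degrees Celsius in a qHTS format.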

HaCat [1] = assay: as above; conditions: Five cell lines viability, CellTiter-Glo ATP luminescence, 48-72 h; max response: stronger effect = lower value
How it was run: as §1

KB-3-1 = assay: as above; conditions: Five cell lines viability, CellTiter-Glo ATP luminescence, 48-72 h; max response: stronger effect = lower value
How it was run: as §1

NIH3T3 [2] = assay: as above; conditions: Five cell lines viability, CellTiter-Glo ATP luminescence, 48-72 h; max response: stronger effect = lower value
How it was run: as §1

HACAT [3] = assay: qHTS assay to identify novel small-molecules to repurpose for Merkel cell carcinoma treatment (AID 1296009); conditions: MCC and control cell lines, CellTiter-Glo viability, 72 h; at 44.8 µM (top of the series) unless noted; also: nearly all actives have a fitted effect of over 60% in size
How it was run: (§2)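 Cell viability, measured as CellTiter-Glo luminescence, was normalized between DMSO and no-cell wells. The cells had been exposed to 8- or 11-point compound dilutions for 72 hr at 37 degree celsius.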

MCC-13 = assay: as above; conditions: MCC and control cell lines, CellTiter-Glo viability, 72 h; series mostly up to 46 µM
How it was run: as §2

MKL-1 = assay: as above; conditions: MCC and control cell lines, CellTiter-Glo viability, 72 h; series mostly up to 46 µM
How it was run: as §2

MKL-2 = assay: as above; conditions: MCC and control cell lines, CellTiter-Glo viability, 72 h; series mostly up to 46 µM
How it was run: as §2

NIH3T3 [4] = assay: as above; conditions: MCC and control cell lines, CellTiter-Glo viability, 72 h; series mostly up to 44.8 µM
How it was run: as §2

UISO = assay: as above; conditions: MCC and control cell lines, CellTiter-Glo viability, 72 h; series mostly up to 46 µM
How it was run: as §2

WaGa = assay: as above; conditions: MCC and control cell lines, CellTiter-Glo viability, 72 h; series mostly up to 46 µM
How it was run: as §2

C33A = assay: Primary qHTS to identify gynecologic anti-cancer compounds using libraries of approved drugs and bioactive compounds (AID 1345084); conditions: Gynecologic cancer cell panel viability, ATPlite luminescence, 48 h; series mostly up to 57.5 µM; also: nearly all actives have a fitted effect of over 55% in size
How it was run: (§3)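 48 h compound exposure at 37 C, 5% CO2; five-point qHTS. ATPlite luminescence readout of cell ATP.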

CAOV3 = assay: as above; conditions: Gynecologic cancer cell panel viability, ATPlite luminescence, 48 h; series mostly up to 57.5 µM
How it was run: as §3

CASKI = assay: as above; conditions: Gynecologic cancer cell panel viability, ATPlite luminescence, 48 h; series mostly up to 57.5 µM
How it was run: as §3

Es-2 = assay: as above; conditions: Gynecologic cancer cell panel viability, ATPlite luminescence, 48 h; series mostly up to 57.5 µM
How it was run: as §3

HeLa = assay: as above; conditions: Gynecologic cancer cell panel viability, ATPlite luminescence, 48 h; series mostly up to 57.5 µM
How it was run: as §3

Hek293T [5] = assay: as above; conditions: Gynecologic cancer cell panel viability, ATPlite luminescence, 48 h, control line for the selectivity index; series mostly up to 57.5 µM
How it was run: as §3

HEK293 = assay: Cytotoxic Profiling of Annotated Libraries Using Quantitative High-Throughput Screening (AID 1296008); conditions: Five cell lines viability, CellTiter-Glo ATP luminescence, 48-72 h; max response: stronger effect = lower value; also: nearly all actives have a fitted effect of over 60% in size
How it was run: as §1

HEK293T [6] = assay: qHTS assay to identify novel small-molecules to repurpose for Merkel cell carcinoma treatment (AID 1296009); conditions: MCC and control cell lines, CellTiter-Glo viability, 72 h; at 44.8 µM (top of the series) unless noted; also: nearly all actives have a fitted effect of over 60% in size
How it was run: as §2

MCC-26 = assay: as above; conditions: MCC and control cell lines, CellTiter-Glo viability, 72 h; series mostly up to 46 µM
How it was run: as §2
% is scaled to controls: 0 for no effect and ±100 for the full control effect; potency is read from the fitted curve at half-maximal effect.

Cc1ccccc1-n1c(Cn2nc(-c3cccc(O)c3)c3c(N)ncnc32)nc2cccc(C)c2c1=O
active: Potency (CRL-7250) 2.64 µM | Potency (MCC-13) 18.7 µM | Potency (MKL-1) 1.05 µM | Potency (MKL-2) 10.5 µM | Potency (UISO) 10.5 µM | Potency (WaGa) 0.118 µM
inactive: outcome (CRL-7250) | outcome (HaCat [1]) | max response (KB-3-1) 4.26% and -1.18% | max response (NIH3T3 [2]) -4.97% | outcome (NIH3T3 [2]) | outcome (HACAT [3]) | Potency (NIH3T3 [4]) | Potency (C33A) | Potency (CAOV3) | Potency (CASKI) | Potency (Es-2) | Potency (HeLa) | Potency (Hek293T [5])

COc1nccc(-c2c(-c3ccc(F)cc3)ncn2C2CCC(O)CC2)n1 (stereo not given)
inactive: max response (CRL-7250) 2.19% and -0.385% | max response (HEK293) -17.3% | outcome (HEK293) | max response (HaCat [1]) -10.4% | outcome (HaCat [1]) | outcome (KB-3-1) | max response (NIH3T3 [2]) -1.87% | outcome (HACAT [3]) | outcome (HEK293T [6]) | Potency (MCC-13) | Potency (MKL-1) | Potency (MKL-2) | Potency (UISO) | Potency (C33A) | Potency (CAOV3) | Potency (CASKI) | Potency (Es-2) | Potency (HeLa) | Potency (Hek293T [5])

CCN1CCN(c2ccc(Nc3cc(N(C)C(=O)Nc4c(Cl)c(OC)cc(OC)c4Cl)ncn3)cc2)CC1
active: Potency (CRL-7250) 7.31 µM | Potency (HEK293) 16.4 µM | Potency (HaCat [1]) 8.2 µM | Potency (KB-3-1) 23.1 µM
inactive: max response (HaCat [1]) 4.46% | max response (KB-3-1) 8.02% | outcome (NIH3T3 [2]) | Potency (MCC-13) | Potency (MCC-26) | Potency (MKL-1) | Potency (MKL-2) | Potency (NIH3T3 [4]) | Potency (WaGa) | Potency (C33A) | Potency (CAOV3) | Potency (CASKI) | Potency (Es-2) | Potency (Hek293T [5])

CC(C)CNc1ccnc(NCc2csc(-c3ccccc3)n2)n1
active: Potency (CRL-7250) 1.3 µM | Potency (HEK293) 5.26 µM and 1.64 µM | Potency (HaCat [1]) 16.4 µM | Potency (KB-3-1) 14.6 µM | Potency (NIH3T3 [2]) 23.1 µM | Potency (MKL-2) 16.6 µM | Potency (UISO) 13.2 µM | Potency (Es-2) 22.4 µM
inactive: max response (CRL-7250) -19.9% | max response (HaCat [1]) -4.23% | max response (NIH3T3 [2]) -17.2% | Potency (MCC-26) | Potency (HeLa)

Cn1c(=O)c(-c2c(Cl)cccc2Cl)cc2cnc(Nc3cccc(C(=O)O)c3)nc21
active: Potency (CRL-7250) 1.16 µM | Potency (HEK293) 2.31 µM | Potency (KB-3-1) 4.61 µM
inactive: max response (HEK293) -22.7% | outcome (HaCat [1]) | outcome (KB-3-1) | max response (NIH3T3 [2]) 3.27% | outcome (NIH3T3 [2]) | outcome (HACAT [3]) | Potency (MCC-13) | Potency (MCC-26) | Potency (MKL-1) | Potency (MKL-2) | Potency (NIH3T3 [4]) | Potency (UISO) | Potency (WaGa) | Potency (C33A) | Potency (CAOV3) | Potency (CASKI) | Potency (Es-2) | Potency (HeLa) | Potency (Hek293T [5])

CN1CCC(COc2cnc(-c3cccc(Cn4nc(-c5cccc(C#N)c5)ccc4=O)c3)nc2)CC1
active: Potency (NIH3T3 [2]) 16.4 µM
inactive: outcome (CRL-7250) | outcome (HEK293) | outcome (HaCat [1]) | max response (KB-3-1) -7.63% | max response (NIH3T3 [2]) -5.81% | outcome (HACAT [3]) | outcome (HEK293T [6]) | Potency (MCC-13) | Potency (MCC-26) | Potency (UISO) | Potency (WaGa) | Potency (C33A) | Potency (CASKI) | Potency (Es-2) | Potency (HeLa) | Potency (Hek293T [5])

COC(=O)N1CCN(Cc2cccc(NC(=O)Nc3ccc(C)nc3)c2F)CC1
inactive: max response (CRL-7250) -17.2% | outcome (CRL-7250) | max response (HaCat [1]) 3.64% and 2.27% | max response (KB-3-1) -23.5% | max response (NIH3T3 [2]) -1.49% | outcome (NIH3T3 [2]) | Potency (MCC-13) | Potency (MCC-26) | Potency (MKL-1) | Potency (MKL-2) | Potency (NIH3T3 [4]) | Potency (UISO) | Potency (WaGa) | Potency (C33A) | Potency (CAOV3) | Potency (CASKI) | Potency (Es-2) | Potency (HeLa) | Potency (Hek293T [5])

C[C@@]1(c2cc(-c3cncnc3)c(F)cc2F)CCSC(N)=N1
inactive: max response (CRL-7250) 3.38% and -17.5% | max response (HEK293) 1.85% and -22.9% | max response (HaCat [1]) -8.12% and -24.8% | max response (KB-3-1) -3.27% | outcome (KB-3-1) | max response (NIH3T3 [2]) -1.07% | outcome (NIH3T3 [2]) | Potency (MCC-13) | Potency (MKL-1) | Potency (MKL-2) | Potency (NIH3T3 [4]) | Potency (UISO) | Potency (WaGa) | Potency (C33A) | Potency (CAOV3) | Potency (CASKI) | Potency (Es-2) | Potency (HeLa) | Potency (Hek293T [5])

CC1=C(C(=O)Nc2cc3cn[nH]c3cc2F)C(c2ccc(C(F)(F)F)cc2)CC(=O)N1 (stereo not given)
inactive: max response (CRL-7250) 1.25% | outcome (CRL-7250) | outcome (HEK293) | max response (HaCat [1]) 3.22% | outcome (HaCat [1]) | max response (KB-3-1) 1.78% and 8.86% | max response (NIH3T3 [2]) -7.07% | outcome (HACAT [3]) | outcome (HEK293T [6]) | Potency (MCC-26) | Potency (MKL-1) | Potency (MKL-2) | Potency (UISO) | Potency (C33A) | Potency (CAOV3) | Potency (CASKI) | Potency (Es-2) | Potency (HeLa) | Potency (Hek293T [5])
